Source: the supplement of paper PMC10646978
± gives the standard deviation.

Assays:
Details in all cases: modulator concentration 10 µM
[1] = tested on: RAW-Dual (murine macrophage reporter line); assay: NF-kB reporter (SEAP) activity fold change vs agonist alone; higher = enhanced NF-kB activity
In short: (§1)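 RAW-Dual murine macrophage reporter cells were plated at 50 000 per well in 384-well plates, pin-transferred compound to 10 μM final, and pre-incubated for 1 hour at 37 °C before a PRR agonist was added and the cells incubated overnight. NF-κB activity was read from supernatant SEAP with QUANTI-Blue at 620 nm absorbance, and IRF activity from Lucia luciferase with QUANTI-Luc by luminescence. Each signal was expressed as fold change by dividing by the mean agonist-only control on the same plate. Two replicate plates were averaged, with errors obtained by propagation.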

[2] = tested on: RAW-Dual (murine macrophage reporter line); assay: IRF reporter (Lucia luciferase) activity fold change vs agonist alone; higher = enhanced IRF activity
In short: as §1

[3] = tested on: RAW-Dual (murine macrophage reporter line); assay: viability score (confluency relative to resting cells, overnight) (fraction); higher = more viable, active = viable (0.7 or more)
In short: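 A compound met the cutoff when both of two confluency masks exceeded 70% of resting cells. Those masks were made with IncuCyte software from IncuCyte images of RAW-Dual macrophages treated overnight at 10 μM final. This is the basis of the viability score, which is confluency relative to resting cells.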

[4] = agonist: CpG ODN 1826 0.5 ug/mL

## CCOC(C#CCN(CC)CC)(c1ccccc1)c1ccccc1.Cl
[1]; [4]
  NF-kB reporter: 0.215 ± 0.018
[1]; agonist: LPS 0.1 ug/mL
  NF-kB reporter: 0.353 ± 0.049
[1]; agonist: MPLA […]
  NF-kB reporter: 0.424 ± 0.031
[2]; agonist: 3'3'-cGAMP 10 ug/mL
  IRF reporter: 0.773 ± 0.051
[2]; agonist: LPS 0.1 ug/mL
  IRF reporter: 0.813 ± 0.054
[2]; agonist: MPLA […]
  IRF reporter: 1.62 ± 0.4
[3]
  viability score: 0.0625 (inactive)

## Cl.Nc1ccn([C@@H]2O[C@H](CO)[C@@H](O)C2(F)F)c(=O)n1
[1]; [4]
  NF-kB reporter: 1.3 ± 0.31
[1]; agonist: LPS 0.1 ug/mL
  NF-kB reporter: 0.921 ± 0.05
[1]; agonist: MPLA […]
  NF-kB reporter: 1.29 ± 0.087
[2]; agonist: 3'3'-cGAMP 10 ug/mL
  IRF reporter: 1.25 ± 0.063
[2]; agonist: LPS 0.1 ug/mL
  IRF reporter: 1.51 ± 0.17
[2]; agonist: MPLA […]
  IRF reporter: 1.32 ± 0.21
[3]
  viability score: 0.173 (inactive)

## C=C(C)COc1ccc(-c2ncncc2-c2ccccc2)c(O)c1
[1]; [4]
  NF-kB reporter: 1.08 ± 0.18
[1]; agonist: LPS 0.1 ug/mL
  NF-kB reporter: 0.985 ± 0.088
[1]; agonist: MPLA […]
  NF-kB reporter: 0.963 ± 0.082
[2]; agonist: 3'3'-cGAMP 10 ug/mL
  IRF reporter: 0.996 ± 0.029
[2]; agonist: LPS 0.1 ug/mL
  IRF reporter: 1.14 ± 0.17
[2]; agonist: MPLA […]
  IRF reporter: 1.27 ± 0.13
[3]
  viability score: 1 (active)

## Cc1ccc(Nc2nc(N3CCOCC3)nc(N3CCN(c4ccccc4)CC3)n2)cc1
[1]; [4]
  NF-kB reporter: 0.454 ± 0.029
[1]; agonist: LPS 0.1 ug/mL
  NF-kB reporter: 1.05 ± 0.084
[1]; agonist: MPLA […]
  NF-kB reporter: 1.98 ± 0.059
[2]; agonist: 3'3'-cGAMP 10 ug/mL
  IRF reporter: 0.711 ± 0.027
[2]; agonist: LPS 0.1 ug/mL
  IRF reporter: 1.4 ± 0.067
[2]; agonist: MPLA […]
  IRF reporter: 1.9 ± 0.18
[3]
  viability score: 0.996 (active)

## COc1ccc(NC(=O)c2cn(-c3cc(N4CCSCC4)ncn3)cn2)cc1
[1]; [4]
  NF-kB reporter: 1.04 ± 0.058
[1]; agonist: LPS 0.1 ug/mL
  NF-kB reporter: 1.13 ± 0.091
[1]; agonist: MPLA […]
  NF-kB reporter: 0.939 ± 0.041
[2]; agonist: 3'3'-cGAMP 10 ug/mL
  IRF reporter: 1.03 ± 0.069
[2]; agonist: LPS 0.1 ug/mL
  IRF reporter: 1.13 ± 0.23
[2]; agonist: MPLA […]
  IRF reporter: 1.07 ± 0.33
[3]
  viability score: 0.997 (active)

## CCc1nc2ccccc2[nH]1
[1]; [4]
  NF-kB reporter: 1.04 ± 0.18
[1]; agonist: LPS 0.1 ug/mL
  NF-kB reporter: 0.954 ± 0.076
[1]; agonist: MPLA […]
  NF-kB reporter: 1.06 ± 0.1
[2]; agonist: 3'3'-cGAMP 10 ug/mL
  IRF reporter: 0.998 ± 0.028
[2]; agonist: LPS 0.1 ug/mL
  IRF reporter: 1.23 ± 0.12
[2]; agonist: MPLA […]
  IRF reporter: 1.44 ± 0.21
[3]
  viability score: 1.01 (active)

## CSc1nnc(CSc2nc(C)cc(C)n2)n1-c1cccc(C(F)(F)F)c1
[1]; [4]
  NF-kB reporter: 0.958 ± 0.041
[1]; agonist: LPS 0.1 ug/mL
  NF-kB reporter: 0.862 ± 0.071
[1]; agonist: MPLA […]
  NF-kB reporter: 1.17 ± 0.07
[2]; agonist: 3'3'-cGAMP 10 ug/mL
  IRF reporter: 0.961 ± 0.053
[2]; agonist: LPS 0.1 ug/mL
  IRF reporter: 1.36 ± 0.34
[2]; agonist: MPLA […]
  IRF reporter: 1.37 ± 0.44
[3]
  viability score: 0.953 (active)

## O=[N+]([O-])c1ccc(-n2cccc2C=NNc2nc(N3CCCCC3)nc(N3CCCCC3)n2)cc1
[1]; [4]
  NF-kB reporter: 0.994 ± 0.087
[1]; agonist: LPS 0.1 ug/mL
  NF-kB reporter: 1.01 ± 0.12
[1]; agonist: MPLA […]
  NF-kB reporter: 0.926 ± 0.054
[2]; agonist: 3'3'-cGAMP 10 ug/mL
  IRF reporter: 0.907 ± 0.039
[2]; agonist: LPS 0.1 ug/mL
  IRF reporter: 1.38 ± 0.12
[2]; agonist: MPLA […]
  IRF reporter: 1.05 ± 0.1
[3]
  viability score: 1 (active)

## Cc1ccc(S(=O)(=O)n2cnc3ccccc32)cc1C
[1]; [4]
  NF-kB reporter: 0.594 ± 0.066
[1]; agonist: LPS 0.1 ug/mL
  NF-kB reporter: 1.11 ± 0.065
[1]; agonist: MPLA […]
  NF-kB reporter: 1.07 ± 0.064
[2]; agonist: 3'3'-cGAMP 10 ug/mL
  IRF reporter: 1.12 ± 0.042
[2]; agonist: LPS 0.1 ug/mL
  IRF reporter: 1.37 ± 0.12
[2]; agonist: MPLA […]
  IRF reporter: 1.06 ± 0.07
[3]
  viability score: 0.988 (active)

## CCCCCN(CCCCC)C(=O)C(CCC(=O)[O-])NC(=O)c1ccc(Cl)c(Cl)c1 (stereo unspecified) [Prestw-915]
[1]; [4]
  NF-kB reporter: 1.02 ± 0.064
[1]; agonist: LPS 0.1 ug/mL
  NF-kB reporter: 0.954 ± 0.096
[1]; agonist: MPLA […]
  NF-kB reporter: 0.901 ± 0.064
[2]; agonist: 3'3'-cGAMP 10 ug/mL
  IRF reporter: 1.1 ± 0.073
[2]; agonist: LPS 0.1 ug/mL
  IRF reporter: 1.55 ± 0.17
[2]; agonist: MPLA […]
  IRF reporter: 1.29 ± 0.14
[3]
  viability score: 0.832 (active)

## CCOC(=O)[C@H](CCc1ccccc1)N[C@H]1CCc2ccccc2N(CC(=O)O)C1=O [Prestw-1129]
[1]; [4]
  NF-kB reporter: 1.13 ± 0.097
[1]; agonist: LPS 0.1 ug/mL
  NF-kB reporter: 0.978 ± 0.079
[1]; agonist: MPLA […]
  NF-kB reporter: 0.941 ± 0.06
[2]; agonist: 3'3'-cGAMP 10 ug/mL
  IRF reporter: 1.02 ± 0.045
[2]; agonist: LPS 0.1 ug/mL
  IRF reporter: 1 ± 0.047
[2]; agonist: MPLA […]
  IRF reporter: 0.879 ± 0.087
[3]
  viability score: 0.994 (active)

## CC(=O)NO
[1]; [4]
  NF-kB reporter: 0.863 ± 0.12
[1]; agonist: LPS 0.1 ug/mL
  NF-kB reporter: 0.93 ± 0.071
[1]; agonist: MPLA […]
  NF-kB reporter: 0.953 ± 0.053
[2]; agonist: 3'3'-cGAMP 10 ug/mL
  IRF reporter: 0.834 ± 0.068
[2]; agonist: LPS 0.1 ug/mL
  IRF reporter: 0.901 ± 0.15
[2]; agonist: MPLA […]
  IRF reporter: 0.977 ± 0.092
[3]
  viability score: 1 (active)

## CC(C)(C)C1(O)CC(C(F)(F)F)=NN1C(=O)c1ccc([N+](=O)[O-])cc1 (stereo unspecified)
[1]; [4]
  NF-kB reporter: 0.644 ± 0.056
[1]; agonist: LPS 0.1 ug/mL
  NF-kB reporter: 0.79 ± 0.095
[1]; agonist: MPLA […]
  NF-kB reporter: 1.01 ± 0.035
[2]; agonist: 3'3'-cGAMP 10 ug/mL
  IRF reporter: 1.38 ± 0.13
[2]; agonist: LPS 0.1 ug/mL
  IRF reporter: 1.13 ± 0.14
[2]; agonist: MPLA […]
  IRF reporter: 1.66 ± 0.33
[3]
  viability score: 0.941 (active)
